The source made the active and inactive calls. Cut-off read from the data, not from the text of the source: active = fold change permeability below about 0.7 or above about 1.3; inactive = in between.
Assay: modulators of brain endothelial barrier permeability, primary screen, cell-based, FITC-avidin fluorescence, HTS (AID 1963498); note: test concentration not given here
Conditions: actives lie on both sides
In the case of `NC(N)=N/N=C/c1c(Cl)cccc1Cl`, the fold change permeability is reported as 1 (inactive).
In the case of `C[C@H](O)C(=O)C1=Nc2c(nc(N)[nH]c2=O)NC1`, the fold change permeability is reported as 0.7 (active).
For `C/C(O)=C(\C#N)C(=O)Nc1ccc(C(F)(F)F)cc1`, the fold change permeability was 1.2 (inactive).
For `CC(=O)N[C@H]1[C@H]([C@H](O)[C@H](O)CO)OC(C(=O)O)=C[C@@H]1N=C(N)N`, the fold change permeability was 0.9 (inactive).
For `CC(C)(C)NCC(O)COc1nsnc1N1CCOCC1` (centres undefined), the fold change permeability was 1.4 (active).
With `c1ccc2c(CC3=NCCN3)cccc2c1` the fold change permeability was 0.9 (inactive).
In the case of `Fc1ccc(CN(C2=NCCN2)c2c(Cl)cccc2Cl)cc1`, the fold change permeability is reported as 1.1 (inactive).
With `CC[C@H]1OC(=O)[C@H](C)C(=O)[C@H](C)[C@@H](O[C@@H]2O[C@H](C)C[C@H](N(C)C)[C@H]2O)[C@](C)(OC)C[C@@H](C)C(=O)[C@H](C)[C@H]2N(CCCCn3cnc(-c4cccnc4)c3)C(=O)O[C@]12C` the fold change permeability was 0.7 (active).
For `N[C@@H](CCCC(=O)O)C(=O)O`, the fold change permeability was 1.1 (inactive).
For `O=C(O)C1=CCCN(CCON=C(c2ccccc2)c2ccccc2)C1`, the fold change permeability was 1.1 (inactive).
With `O=C(COc1ccc(Cl)cc1)NC1CCC(NC(=O)COc2ccc(Cl)cc2)CC1` (centres undefined) the fold change permeability was 0.9 (inactive).
In the case of `CCCCOc1ccc(CC/C=C2\SC(=O)N(CCN)C2=O)cc1`, the fold change permeability is reported as 1.6 (active).
For `C[C@]12C=CC(=O)C=C1CC[C@H]1[C@@H]3C[C@@H](O)[C@](O)(C(=O)CO)[C@@]3(C)C[C@H](O)[C@@]12F`, the fold change permeability was 1.4 (active).
For `O=C1NCN(c2ccccc2)C12CCN(CCCC(c1ccc(F)cc1)c1ccc(F)cc1)CC2`, the fold change permeability was 1.2 (inactive).
In the case of `CC(C)[C@H]1c2ccc(F)cc2CC[C@@]1(CCN(C)CCCc1nc2ccccc2[nH]1)OC(=O)C1CC1`, the fold change permeability is reported as 1.3 (active).
In the case of `N=C(N)c1ccccc1`, the fold change permeability is reported as 0.9 (inactive).
In the case of `Nc1ccn([C@H]2CC[C@@H](CO)O2)c(=O)n1`, the fold change permeability is reported as 1 (inactive).
In the case of `CN(C)CCCC1(c2ccc(F)cc2)OCc2cc(C#N)ccc21` (centres undefined), the fold change permeability is reported as 0.9 (inactive).
In the case of `O=C1/C(=C/c2cccs2)CC/C1=C\c1cccs1`, the fold change permeability is reported as 1.6 (active).
With `Oc1ccc(O)cc1` the fold change permeability was 1.4 (active).
For `O=C(O)c1cc(=O)c2ccccc2[nH]1`, the fold change permeability was 1.6 (active).
In the case of `Cc1cc(Cl)ccc1OCCCC(=O)NO`, the fold change permeability is reported as 1 (inactive).
For `O=C(O)C1(C(=O)O)CCC1.[NH2-].[NH2-].[Pt+2]`, the fold change permeability was 0.8 (inactive).
In the case of `CN1CCN(C2=Nc3ccccc3Cc3ccccc32)CC1`, the fold change permeability is reported as 1.2 (inactive).
For `N[C@@H](Cc1cc(CP(=O)(O)O)cc(-c2ccccc2Cl)c1)C(=O)O`, the fold change permeability was 0.9 (inactive).
With `NC(N)=NCCC[C@H](N)C(=O)O` the fold change permeability was 1.1 (inactive).
With `Cn1cc(C(=O)OCC2CCN(CCNS(C)(=O)=O)CC2)c2ccccc21` the fold change permeability was 1 (inactive).
With `O=C(O)CN(CCN(CC(=O)O)CC(=O)O)CCN(CC(=O)O)CC(=O)O` the fold change permeability was 1 (inactive).
In the case of `Cc1nc2sccn2c(=O)c1CCN1CCC(=C(c2ccc(F)cc2)c2ccc(F)cc2)CC1`, the fold change permeability is reported as 1.9 (active).
For `C[n+]1cccc(C(N)=O)c1`, the fold change permeability was 0.9 (inactive).
For `COC(=O)[C@H]1[C@H]2C[C@@H]3c4[nH]c5cc(OC)ccc5c4CCN3C[C@H]2C[C@@H](OC(=O)c2cc(OC)c(OC)c(OC)c2)[C@@H]1OC`, the fold change permeability was 1.5 (active).
For `O=C(c1cc(O)c(O)c([N+](=O)[O-])c1)c1ccccc1F`, the fold change permeability was 1.7 (active).
With `NCCS` the fold change permeability was 0.9 (inactive).
With `Cc1nc2ccc(NC(=O)Nc3ccnc4cccnc34)cc2o1` the fold change permeability was 1.4 (active).
In the case of `COCCOC(=O)C1=C(C)NC(C)=C(C(=O)OC(C)C)C1c1cccc([N+](=O)[O-])c1` (centres undefined), the fold change permeability is reported as 0.7 (active).
For `Oc1ccc2c(c1)OC[C@]1(O)Cc3cc(O)c(O)cc3[C@H]21`, the fold change permeability was 1.7 (active).
With `CC(C)C(=O)Nc1n[nH]c2cc(-c3cccc(NS(=O)(=O)C4CC4)c3)ccc12` the fold change permeability was 1.2 (inactive).
For `CN(C)CCC(c1ccccc1)c1ccccn1` (centres undefined), the fold change permeability was 1 (inactive).
With `CC(C)(C)c1ccc(S(=O)(=O)/C=C/C#N)cc1` the fold change permeability was 1.2 (inactive).

Reference: PubChem BioAssay
